Measurements from PubChem BioAssay (NCATS).
Results filed as inconclusive are left out. Unmarked numbers belong to inactive results. The list shows a part of the results. A call without a number means that no potency is given here. Calls of active or inactive are those of the source. Unless noted, the call rests on the fitted dose curve; in most records, active means well fitted curve in the direction sought with a large enough effect; inconclusive means small, poorly fitted or top-dose-only effect, or another doubt; inactive means no such curve, though single readings can be large; an effect the other way counts as inactive or inconclusive.

Assays:
[1] = target: Rap guanine nucleotide exchange factor 3 (Homo sapiens) (UniProt O95398); test: Confirmatory qHTS for antagonist of cAMP-regulated guanine nucleotide exchange factor 3 (EPAC1) (AID 1645880); conditions: EPAC1 Rap1B-BODIPY-GDP exchange, fluorescence; activity, negative = inhibition: at 115 µM (top of the series); further: nearly all actives have a fitted effect of over 55% in size; further: potency means the concentration at half of the fitted maximal effect
Rap guanine nucleotide exchange factor 3 (Homo sapiens), sequence (O95398 whole entry, looked up): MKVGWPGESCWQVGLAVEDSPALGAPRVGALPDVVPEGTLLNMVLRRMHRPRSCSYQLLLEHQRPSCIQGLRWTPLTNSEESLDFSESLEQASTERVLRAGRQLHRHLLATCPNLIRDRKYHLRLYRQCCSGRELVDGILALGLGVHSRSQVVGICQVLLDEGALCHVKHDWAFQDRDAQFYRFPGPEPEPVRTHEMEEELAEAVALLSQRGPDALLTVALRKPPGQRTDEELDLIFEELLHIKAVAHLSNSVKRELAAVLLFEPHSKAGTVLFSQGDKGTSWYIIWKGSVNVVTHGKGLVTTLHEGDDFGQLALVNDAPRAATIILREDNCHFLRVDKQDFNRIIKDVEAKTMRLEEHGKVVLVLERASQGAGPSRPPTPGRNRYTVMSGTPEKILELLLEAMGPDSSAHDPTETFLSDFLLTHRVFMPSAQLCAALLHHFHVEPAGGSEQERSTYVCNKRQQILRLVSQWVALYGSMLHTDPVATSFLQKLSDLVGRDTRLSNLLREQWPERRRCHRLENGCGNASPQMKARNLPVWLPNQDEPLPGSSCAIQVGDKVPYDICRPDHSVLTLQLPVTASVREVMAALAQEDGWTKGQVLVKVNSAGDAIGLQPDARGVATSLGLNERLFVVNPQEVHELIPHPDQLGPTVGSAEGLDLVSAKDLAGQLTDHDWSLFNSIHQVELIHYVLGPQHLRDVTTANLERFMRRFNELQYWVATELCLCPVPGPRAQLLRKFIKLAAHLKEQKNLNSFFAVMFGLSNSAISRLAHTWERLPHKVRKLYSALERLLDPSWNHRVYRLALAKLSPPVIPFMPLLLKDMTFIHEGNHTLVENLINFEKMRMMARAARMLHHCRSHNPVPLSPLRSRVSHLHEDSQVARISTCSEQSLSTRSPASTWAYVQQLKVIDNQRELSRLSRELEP
How it was run: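 Nucleotide exchange uses 100 nM EPAC1, 250 nM RAP1B-BODIPY-GDP and 50 uM GDP, with compounds in a concentration-titration series. After 5 min at room temperature, fluorescence (480 nm ex/540 nm em) is read every 5 min for 30 min. Data are normalized to control ATA and DMSO.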

[2] = target: Rap guanine nucleotide exchange factor 3 (Homo sapiens) (UniProt O95398); test: Confirmatory qHTS for agonist of cAMP-regulated guanine nucleotide exchange factor 3 (EPAC1) (AID 1645881); further: nearly all actives have a fitted effect of over 75% in size; further: potency means the concentration at half of the fitted maximal effect;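 on activation: EPAC1 catalysed release of BODIPY-GDP from Rap1B seen as fluorescence loss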
[3] = target: Rap guanine nucleotide exchange factor 4 (Homo sapiens) (UniProt Q8WZA2); test: Confirmatory qHTS for agonist of cAMP-regulated guanine nucleotide exchange factor 4 (EPAC2) (AID 1645884);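 further: nucleotide exchange releases bodipy-GDP from Rap1 and this lowers its fluorescence; nearly all actives have a fitted effect of over 65% in size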; further: potency means the concentration at half of the fitted maximal effect
Rap guanine nucleotide exchange factor 4 (Homo sapiens), sequence (Q8WZA2 whole entry, looked up): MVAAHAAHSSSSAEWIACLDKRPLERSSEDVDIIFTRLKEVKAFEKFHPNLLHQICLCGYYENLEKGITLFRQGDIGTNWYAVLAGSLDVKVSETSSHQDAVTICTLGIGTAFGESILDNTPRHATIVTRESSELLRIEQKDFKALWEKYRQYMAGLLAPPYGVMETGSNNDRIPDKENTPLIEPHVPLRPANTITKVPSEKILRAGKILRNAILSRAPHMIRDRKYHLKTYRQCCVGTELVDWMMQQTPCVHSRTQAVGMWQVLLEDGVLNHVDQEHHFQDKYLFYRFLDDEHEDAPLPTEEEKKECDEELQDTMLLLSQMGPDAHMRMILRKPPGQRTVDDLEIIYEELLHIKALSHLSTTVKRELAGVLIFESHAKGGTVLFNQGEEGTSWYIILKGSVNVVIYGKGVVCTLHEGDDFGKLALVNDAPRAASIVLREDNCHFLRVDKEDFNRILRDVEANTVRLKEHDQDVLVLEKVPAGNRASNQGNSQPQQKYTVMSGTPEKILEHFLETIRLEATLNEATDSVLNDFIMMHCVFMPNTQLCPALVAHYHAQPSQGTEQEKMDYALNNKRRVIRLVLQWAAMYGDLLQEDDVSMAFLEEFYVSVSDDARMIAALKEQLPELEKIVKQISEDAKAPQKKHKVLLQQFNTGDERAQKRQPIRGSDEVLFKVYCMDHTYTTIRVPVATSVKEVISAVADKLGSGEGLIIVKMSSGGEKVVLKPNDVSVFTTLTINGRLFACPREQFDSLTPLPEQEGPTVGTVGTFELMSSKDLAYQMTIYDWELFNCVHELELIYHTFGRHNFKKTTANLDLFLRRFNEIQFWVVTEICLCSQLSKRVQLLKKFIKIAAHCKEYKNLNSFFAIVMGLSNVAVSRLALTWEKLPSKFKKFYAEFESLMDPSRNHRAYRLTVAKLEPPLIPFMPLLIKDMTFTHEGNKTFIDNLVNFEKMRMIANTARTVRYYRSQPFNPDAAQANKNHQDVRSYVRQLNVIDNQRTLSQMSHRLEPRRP

[4] = target: Rap guanine nucleotide exchange factor 4 (Homo sapiens) (UniProt Q8WZA2); test: Confirmatory qHTS for antagonist of cAMP-regulated guanine nucleotide exchange factor 4 (EPAC2) (AID 1645885); further: nearly all actives have a fitted effect of over 25% in size; further: potency means the concentration at half of the fitted maximal effect
[5] = target: Rap guanine nucleotide exchange factor 3 (Homo sapiens) (UniProt O95398); test: Counterscreen qHTS for agonist of cAMP-regulated guanine nucleotide exchange factor 3 (EPAC1) (AID 1645889); further: nearly all actives have a fitted effect of over 40% in size
How it was run: (§1)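 Rap1B-BODIPY-GDP 250 nM + GDP 50 uM; cpds 7-pt, final 9.74 nM–152 uM (activator mode) or from 7.32 nM upwards (inhibitor mode); RT; FI 480/540 nm at 5 and 30 min, then ± cAMP, reread.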

[6] = target: Vitamin D3 receptor (Homo sapiens) (UniProt P11473); test: qHTS for Inhibitors of the vitamin D receptor (VDR): Hit Validation in Primary Screen (AID 602199); conditions: VDR-coactivator inhibition assay, qHTS confirmation; further: potency means the concentration at half of the fitted maximal effect
Vitamin D3 receptor (Homo sapiens), sequence (P11473 whole entry, looked up, the tested form may be a part): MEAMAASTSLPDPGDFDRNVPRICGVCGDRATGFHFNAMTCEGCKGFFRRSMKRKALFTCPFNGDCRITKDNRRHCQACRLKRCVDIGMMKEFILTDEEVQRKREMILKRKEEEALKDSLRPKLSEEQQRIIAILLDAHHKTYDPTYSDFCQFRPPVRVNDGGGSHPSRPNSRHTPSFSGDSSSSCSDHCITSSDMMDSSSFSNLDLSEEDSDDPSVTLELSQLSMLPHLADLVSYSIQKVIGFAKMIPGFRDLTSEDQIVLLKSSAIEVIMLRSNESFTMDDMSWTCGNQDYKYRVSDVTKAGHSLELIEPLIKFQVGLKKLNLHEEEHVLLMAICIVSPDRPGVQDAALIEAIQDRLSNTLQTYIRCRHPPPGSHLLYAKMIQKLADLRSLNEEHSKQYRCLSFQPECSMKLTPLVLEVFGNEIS
How it was run: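 With 800 nM VDR and 5 uM LG19078 agonist present, compounds were incubated 2 h at ambient temperature with Alexa 647-labelled SRC2-3. Displacement was read as polarization at 620/688 nm.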

[7] = qHTS for Inhibitors of the vitamin D receptor (VDR): Hit Validation using a Texas Red Assay (AID 602201); further: potency means the concentration at half of the fitted maximal effect
How it was run: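 After a 2-hour room-temperature incubation, polarization of Texas-Red emission was read (Ex 595 nm/Em 615 nm). Final mix contained 7 nM Texas Red, 1.5 uM VDR-LBD and LG19078.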

[8] = target: Vitamin D3 receptor (Homo sapiens) (UniProt P11473); test: qHTS for Inhibitors of the vitamin D receptor (VDR): Hit Validation using a Beta-Lactamase Assay (AID 602202)
How it was run: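 Beta-lactamase reporter read-out (447 nm emission of cleaved FRET substrate, 2 h) after 18 h compound exposure of HEK293 cells carrying a VDR-GAL4 fusion and UAS reporter, stimulated with LG190178.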

[9] = qHTS for Inhibitors of the vitamin D receptor (VDR): Hit Validation using a Cytotoxicity Assay (AID 602204); further: nearly all actives have a fitted effect of over 75% in size
How it was run: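 20,000 cells/well, 4 h settle; add cpds, 18 h; ATP luminescence reagent, 30 min, read. Pos ctrl cycloheximide (high conc), neg ctrl DMSO.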

[10] = target: DNA polymerase eta (Homo sapiens) (UniProt Q9Y253); test: qHTS for Inhibitors of Polymerase Eta: Confirmatory Assay for Cherry-picked Compounds (AID 720502); conditions: Pol eta primer extension, TAMRA/BHQ fluorescence, 10 min; further: potency means the concentration at half of the fitted maximal effect
DNA polymerase eta (Homo sapiens), sequence (Q9Y253 whole entry, looked up): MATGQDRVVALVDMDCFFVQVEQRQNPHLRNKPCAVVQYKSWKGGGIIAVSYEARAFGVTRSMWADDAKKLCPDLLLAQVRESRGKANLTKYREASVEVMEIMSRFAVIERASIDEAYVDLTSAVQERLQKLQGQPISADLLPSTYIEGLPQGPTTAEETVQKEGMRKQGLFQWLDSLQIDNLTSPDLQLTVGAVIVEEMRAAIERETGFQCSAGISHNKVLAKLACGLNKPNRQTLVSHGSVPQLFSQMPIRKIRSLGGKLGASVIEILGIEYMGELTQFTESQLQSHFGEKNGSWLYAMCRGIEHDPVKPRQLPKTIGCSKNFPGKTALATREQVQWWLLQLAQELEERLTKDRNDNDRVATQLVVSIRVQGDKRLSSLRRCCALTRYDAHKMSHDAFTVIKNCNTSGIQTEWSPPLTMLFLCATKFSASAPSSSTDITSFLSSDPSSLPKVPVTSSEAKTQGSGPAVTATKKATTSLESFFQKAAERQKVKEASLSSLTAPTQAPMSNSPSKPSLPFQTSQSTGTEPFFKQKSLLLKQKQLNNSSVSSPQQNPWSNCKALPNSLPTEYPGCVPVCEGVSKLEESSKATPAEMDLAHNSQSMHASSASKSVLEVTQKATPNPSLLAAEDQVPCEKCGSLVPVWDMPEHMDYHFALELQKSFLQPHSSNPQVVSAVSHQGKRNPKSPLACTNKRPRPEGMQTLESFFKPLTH
How it was run: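 Strand-displacement fluorescence (525 nm excitation, 598 nm emission) was read kinetically at 0 and 10 min after adding 50 nM final TAMRA-reporter/BHQ-2-template substrate. Beforehand, 10 nM Pol eta had been exposed to compound for 15 min at room temperature.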

[11] = target: Cytochrome P450 2D6 (Homo sapiens) (UniProt P10635); test: qHTS Assay for Inhibitors and Substrates of Cytochrome P450 2D6 (AID 891); further: potency means the concentration at half of the fitted maximal effect; nearly all actives have a fitted effect of over 60% in size
Cytochrome P450 2D6 (Homo sapiens), sequence (P10635 whole entry, looked up): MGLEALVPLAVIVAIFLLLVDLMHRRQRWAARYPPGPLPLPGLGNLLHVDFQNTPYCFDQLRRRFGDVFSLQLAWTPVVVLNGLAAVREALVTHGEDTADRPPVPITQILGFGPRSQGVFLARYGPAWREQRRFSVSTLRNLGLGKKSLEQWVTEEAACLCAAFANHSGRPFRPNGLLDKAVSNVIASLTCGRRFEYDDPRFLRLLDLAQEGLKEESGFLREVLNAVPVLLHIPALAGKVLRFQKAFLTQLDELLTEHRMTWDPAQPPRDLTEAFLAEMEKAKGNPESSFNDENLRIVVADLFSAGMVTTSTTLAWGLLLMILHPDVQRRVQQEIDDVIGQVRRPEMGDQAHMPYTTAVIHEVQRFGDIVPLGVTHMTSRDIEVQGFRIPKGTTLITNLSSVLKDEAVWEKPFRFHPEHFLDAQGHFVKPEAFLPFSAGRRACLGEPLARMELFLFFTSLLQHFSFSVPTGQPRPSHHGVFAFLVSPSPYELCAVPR
How it was run: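 Human CYP2D6 (5 nM) with 30 uM Luciferin-ME EGE (at Km) in 100 mM KPO4, compound preincubated 10 min, then NADPH regeneration system for 60 min at room temperature. Luciferin read by luminescence; normalized to 1.43 uM quinidine.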

[12] = qHTS Assay for Identification of Small Molecule Agonists for Hypoxia Response Element Signaling Pathway (AID 914; active means well fitted activation curve with a large enough effect in the signal ratio, with a control signal flat, not every such curve was filed as active; the % refers to the signal ratio; further: potency means the concentration at half of the fitted maximal effect); conditions: ME-180 (cervical carcinoma) HRE-bla reporter, beta-lactamase ratio, CoCl2, 17 h; activation: stronger effect = higher value
How it was run: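 HRE-bla ME-180 cells, overnight plating in Opti-MEM with 0.5% dialyzed FBS; cpd titration + EC50 CoCl2, 17 h, 37 degrees Celsius; CCF4 2.5 h RT; 460/530 nm ratio; AC50.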

[13] = target: Rap guanine nucleotide exchange factor 3 (Homo sapiens) (UniProt O95398); test: Counterscreen qHTS for antagonist of cAMP-regulated guanine nucleotide exchange factor 3 (EPAC1) (AID 1645888);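 further: fluorescence loss as bound BODIPY-GDP is released from Rap1B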
How it was run: as §1

## O=C1/C(=C/c2ccc(O)c(O)c2)SC(=S)N1Nc1ccccc1
[1]
  Potency: 16.9 µM (active)
[2]
  Potency: inactive
[3]
  Potency: inactive
[4]
  Potency: inactive
[5]
  Potency: inactive

## CC(C)CCn1c(Oc2ccc(Cl)cc2)nc2c1c(=O)n(C)c(=O)n2C
[1]
  Potency: inactive
[2]
  Potency: inactive
[3]
  Potency: inactive
[4]
  Potency: 16.9 µM (active)
[5]
  Potency: inactive

## CCOC(=O)N1CCC2CC1c1cc(-c3cccc(OC)c3)ccc12 (stereo not given)
[1]
  Potency: inactive
[2]
  Potency: inactive
[3]
  Potency: inactive
[4]
  Potency: inactive
[5]
  Potency: inactive

## CCC1=NN(C(=O)c2ccc(Br)cc2)C(O)(c2ccccc2)C1 (stereo not given)
[1]
  Potency: inactive
[2]
  Potency: inactive
[3]
  activation: 2.89% [at 17.1 µM, percent relative to cAMP agonist control]
[4]
  Potency: inactive
[5]
  activation: 19.8% [at 30.8 µM]

## CCC/C=C/c1ccc(CN2C(CC(C)C)C(=O)N(Cc3cn(CCC4OCCO4)nn3)CCS2(=O)=O)cc1 (stereo not given)
[1]
  Potency: 37.9 µM (active)
[2]
  Potency: inactive
[3]
  Potency: inactive
[4]
  Potency: 23.9 µM (active)
[5]
  Potency: inactive

## O=S(=O)(Nc1nc2ccccc2nc1Nc1cccc(S(=O)(=O)N2CCCCC2)c1)c1ccccc1
[1]
  Potency: 56.2 µM (active)
[2]
  Potency: inactive
[3]
  activation: 6.04% [at 17.1 µM, percent relative to cAMP agonist control]
[4]
  Potency: inactive
[5]
  activation: 25.8% [at 30.8 µM]

## CC(=O)Nc1cccc(/C(C)=N/Nc2ccc(S(=O)(=O)Nc3ccccc3C(=O)O)cc2[N+](=O)[O-])c1
[1]
  Potency: 21.3 µM (active)
[2]
  Potency: inactive
[3]
  Potency: inactive
[4]
  Potency: inactive
[5]
  Potency: inactive

## CCn1c(O)c(/C=N/N=C/c2ccc(OC)cc2)c2cc(C3=NNC(=O)CC3)ccc21
[1]
  Potency: inactive
[2]
  Potency: 89.1 µM (active)
[3]
  Potency: 100 µM (active)
[4]
  Potency: inactive
[5]
  Potency: inactive

## COc1cccc(C(=O)C(CCC#N)c2ccccc2)c1 (stereo not given)
[1]
  Potency: inactive
[2]
  Potency: inactive
[3]
  Potency: inactive
[4]
  Potency: inactive
[5]
  Potency: inactive

## O=C(O)c1ccc2c(c1)C(=O)N(c1ccc(/C=C/C(=O)c3ccccc3)cc1)C2=O
[6]
  Potency: 10.6 µM (active)
[7]
  Potency: inactive
[8]
  Potency: inactive
[9]
  Potency: inactive
[10]
  Potency: 33.8 µM (active)
[1]
  Potency: 39.8 µM (active)
[2]
  Potency: inactive
[3]
  activation: 5.43% [at 17.1 µM, percent relative to cAMP agonist control]
[4]
  Potency: inactive
[5]
  activation: 8.33% [at 30.8 µM]

## O=S(=O)(O)c1ccc(N=NNc2ccc(Br)cc2)cc1
[1]
  Potency: inactive
[2]
  Potency: inactive
[3]
  Potency: inactive
[4]
  Potency: 26.9 µM (active)
[5]
  Potency: inactive

## CCC(=O)N1c2ccc(S(=O)(=O)NCCc3ccc(C)cc3)cc2CC1C (stereo not given)
[1]
  Potency: inactive
[2]
  Potency: inactive
[3]
  Potency: inactive
[4]
  Potency: inactive
[5]
  Potency: inactive

## O=C(COC(=O)COc1ccc(Cl)cc1Cl)NC1CCCC1
[1]
  Potency: inactive
[2]
  Potency: inactive
[3]
  activation: 9.18% [at 17.1 µM, percent relative to cAMP agonist control]
[4]
  Potency: inactive
[5]
  activation: -1.05% [at 30.8 µM]

## CCOC(=O)c1c(-c2ccc(-c3ccccc3)cc2)csc1NC(=O)CCC(=O)O
[1]
  Potency: 42.6 µM (active)
[2]
  Potency: inactive
[3]
  Potency: inactive
[4]
  Potency: inactive
[5]
  Potency: inactive

## COc1cccc(CC(=NO)c2cccc(OC)c2)c1
[1]
  Potency: inactive
[2]
  Potency: inactive
[3]
  activation: 4.78% [at 17.1 µM, percent relative to cAMP agonist control]
[4]
  Potency: inactive
[5]
  activation: 2.23% [at 30.8 µM]

## COc1ccc2[nH]cc(CCNc3ncnc4ccc(-c5ccccc5OC)cc34)c2c1
[11]
  Potency: 3.98 µM (active)

## COc1cccc(-c2cncnc2NCc2ccccc2OC)c1
[11]
  Potency: 7.94 µM (active)

## CN1CCN(c2ncc3nc(-c4cccs4)c(=O)n(CCc4ccccc4)c3n2)CC1
[12]
  Potency: 3.16 µM (active)

## CN1CCN(c2ncc3nc(-c4cn(C)c5ccccc45)c(=O)n(CCC#N)c3n2)CC1
[12]
  Potency: 3.16 µM (active)

## CC1=NOC(=O)/C1=C\c1ccc(-c2ccc(Br)cc2)o1
[7]
  Potency: 3.16 µM (active)

## Cc1ccc(Sc2ncccc2C(=O)N(C)Cc2cccs2)c(C)c1
[1]
  Potency: inactive
[2]
  Potency: inactive
[3]
  Potency: inactive
[13]
  Potency: inactive

## CCCCN(C(=O)c1ccc2c(c1)OCO2)c1ccccc1
[1]
  Potency: inactive
[2]
  Potency: inactive
[3]
  Potency: inactive
[13]
  Potency: inactive

## CCCc1nc2c3ccccc3ccn2c1CC(C)(C)C
[1]
  Potency: inactive
[2]
  Potency: inactive
[3]
  Potency: inactive
[13]
  Potency: inactive

## CC(=O)c1ccc(NC(=O)c2ccc3c(c2)C(=O)N(c2ccccn2)C3=O)cc1
[1]
  Potency: 8.49 µM (active)
[2]
  Potency: inactive
[3]
  Potency: inactive
[13]
  Potency: inactive

## Cn1c2c(c3ccccc31)CCN1CCC[C@]21c1ccccc1
[1]
  Potency: inactive
[2]
  Potency: inactive
[3]
  Potency: inactive
[13]
  Potency: inactive
